Screening data as filed in PubChem.
BoNT-F LC inh – inhibitors of Botulinum neurotoxin F light chain protease | Multiplex microsphere protease cleavage assay, flow cytometry | AID 588497 | inhibition, % at 10 µM | 0.22% of 360,000 active; in the data active = inhibition above about 35%, passing the limit was not always enough; inconclusive = no clear call, values can overlap the other calls; also: plate controls were buffer without enzyme for full effect and enzyme alone for no effect
BoNT A protease – inhibitors of Botulinum neurotoxin A light chain protease; multiplex microsphere protease substrate cleavage, flow cytometry; inhibition, % at 10 µM; 0.17% of 360,000 active; also: plate controls were buffer without enzyme for full effect and enzyme alone for no effect
Bead autofluor – counter-screen for toxin protease inhibitors: compound fluorescence; compound autofluorescence counterscreen, microsphere flow cytometry; hits give high values; fluorescence intensity (no concentration beside the values); 3.1% of 360,000 active; in the data active = fluorescence intensity above about 16000; inconclusive = no clear call, values can overlap the other calls
SSB-PriA inh – inhibitors of Klebsiella pneumoniae PriA binding to SSB C-terminal tail; AlphaScreen SSBct-PriA binding, biotinylated peptide; inhibition, % at 33 µM; 0.6% of 430,000 active; in the data active = inhibition mostly above about 37%, no sharp cut-off; inactive = mostly below about 20%;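 also: plate controls were negative control peptide for no effect and reference peptide for full effect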
Anthrax LF prot – anthrax lethal factor protease inhibition | P15917 | multiplex microsphere protease cleavage assay, LF | 0.12% of 360,000 active | inhibition, % at 10 µM | AID 588501; also: plate controls were buffer without enzyme for full effect and enzyme alone for no effect
* = called active by the depositor; i = inactive; ? = inconclusive; nt = no result given. A selection: hits, their analogues and other compounds. The true share with any hit is near 3.1%. Rule as the data show it, unless noted: active = inhibition above about 30%; inconclusive = no clear call, values can overlap the other calls; inactive = below that.

SMILES	BoNT-F LC inh	BoNT A protease	Bead autofluor	SSB-PriA inh	Anthrax LF prot
Cc1nnc(NC(=O)CSc2nccn2Cc2ccc3c(c2)OCO3)s1	nt	nt	nt	-4	nt
COc1ccc(NC(=O)C2CC(=O)NC3=C2C(=O)CC(C)(C)C3)cc1 (stereo not drawn)	-4	-3	23174*	-4	-8
O=C(Nc1ccccc1-c1nc2ccccc2o1)c1ccc([N+](=O)[O-])s1	nt	nt	nt	-2	nt
COC(=O)CC1=C(C(=O)OC)C2(C(=O)Nc3c(C)cccc32)C(C#N)=C(N)O1 (stereo not drawn)	2	?	20727*	-5	-16
CCOC(=O)N1CCC(NC(=O)C2CCN(c3ccc(N4CCOCC4)nn3)CC2)CC1	0	-1	23805*	-6	-2
CCN(CC)c1ccc2nc3ccc(N)cc3[n+](-c3ccccc3)c2c1	-40	34*	3078	54*	1
C/C(CC(=O)Nc1ccccn1)=N\NC(=O)Cc1cccc2ccccc12	-3	?	23733*	nt	0
COc1ccccc1CNC(=O)C(=O)NC[C@@](C)(O)CCSC	nt	nt	nt	-13	nt
COC(=O)c1ccc(Cn2cnc3c(nnn3C)c2=O)o1	nt	nt	nt	-14	nt
Cc1nn(-c2ccc(F)cc2F)c2c1-c1nc(N3CCCC3)ncc1CC2	-6	?	23757*	-6	-1
O=C(Nc1ccc(Cl)cc1)Nc1nc(C(=O)O)cs1	nt	nt	nt	87*	nt
O=C(Nc1ccc2c(c1)CCC2)c1cnccn1	1	2	20322*	-7	-2
C=CCn1c(N)c(C(=O)N2CCN(C)CC2)sc1=S	0	2	22789*	-19	-7
COc1cc(CNc2ccc(C)c(C)c2)cc(OC)c1OC	-9	-4	17356*	-9	-6
CCOC(=O)C1CCN(C(=O)c2sc3nc(C)nc(N4CCC(C)CC4)c3c2C)CC1	-4	-3	21764*	-1	-1
COc1ccc2c(c1)CCCC2(O)CNS(=O)(=O)c1cnc(NC(C)=O)s1 (stereo not drawn)	nt	nt	nt	-3	nt
OCCN(Cc1ccccc1)Cc1ccc(C(F)(F)F)cc1	5	0	3168	-37	-5
Clc1ccc(Cc2ccccc2)nn1	-4	-2	21162*	-8	-2
NC(=O)NC(=O)CC1SC(=NN=C2CSC(=O)N2)NC1=O (stereo not drawn)	nt	nt	nt	74*	nt
Cn1c(=O)oc2cc(S(=O)(=O)NCCC(=O)N3CCN(c4ccccc4F)CC3)ccc21	-5	0	5642	-3	-1
COc1ccc(SCCCC(=O)NCc2ccccc2)cc1	nt	nt	nt	-11	nt
COc1ccc(S(=O)(=O)NCCCn2nc(-c3ccncc3)ccc2=O)cc1F	nt	nt	nt	-4	nt
COc1ccc(/C=N/Nc2nc(-c3ccc(C)cc3)c(NC(C)=O)s2)cc1OC	?	3	4131	i	36*
CC(CC(=O)Nc1cccc(Cl)c1Cl)=NNC(=O)c1ccccc1C	nt	nt	nt	-12	nt
Nc1ccnn1C1CCNCC1	13	8	19137*	2	2
SMILES	BoNT-F LC inh	BoNT A protease	Bead autofluor	SSB-PriA inh	Anthrax LF prot
CSc1ccccc1NC(=O)c1cc2c(=O)n(C)c(=O)n(C)c2s1	nt	nt	nt	7	nt
Nc1nc(-c2ccccn2)nc(N)c1Cc1c(F)cccc1Cl	1	-4	4380	35	-2
COc1ccc(CC(=O)NC[C@@H](c2ccco2)S(=O)(=O)c2ccc(F)c(C)c2)cc1	nt	nt	nt	-11	nt
Cc1ccc2cc(CN(CC3CCCO3)C(=O)C(C)C)c(=O)[nH]c2c1 (stereo not drawn)	-3	-1	23042*	-2	-1
O=C(CCl)c1ccc(O)c2ncccc12	nt	nt	nt	121*	nt
COc1ccccc1NS(=O)(=O)c1ccc(NN=Cc2ccccc2OCC(=O)O)c([N+](=O)[O-])c1	nt	nt	nt	42*	nt
Cc1onc(-c2ccccc2)c1C(=O)Oc1cccnc1	5	1	21663*	-9	-3
COc1cccc(C(=O)Oc2c(CN3CCOCC3)cc(Cl)c3cccnc23)c1	-1	1	22802*	26	-2
FC(F)(F)c1cnc(Sc2nc3nccc(-c4ccc(Cl)cc4)n3n2)c(Cl)c1	-2	0	20640*	-25	0
O=C(O)c1ccc(-n2nnnc2SCc2ccccc2F)cc1	-1	0	4378	-14	-3
COC(=O)c1ccc(COc2ccc(Cl)cc2)o1	-2	1	3301	-10	-6
O=C(CSc1nnc(-c2ccco2)o1)c1ccc(F)c(F)c1	1	-2	21701*	-18	1
Cc1ccsc1C=NNc1nc(=O)[nH]nc1C	nt	nt	nt	67*	nt
O=C(Nc1ccc2c(c1)OCO2)N1CCSC(c2ccccc2Cl)CC1 (stereo not drawn)	nt	nt	nt	12	nt
CCN(CC)CCNC(=O)NC1CCCCC1	-4	?	22854*	-2	0
FC(F)(F)c1cc(-c2ccco2)nc(-n2nc(C(F)(F)F)cc2C2CC2)n1	6	6	20606*	-16	-5
Cc1nnc(C2CCN(C(=O)CC3CSc4nc(C)c(C)c(=O)n43)CC2)s1 (stereo not drawn)	nt	nt	nt	3	nt
COc1cccc(NS(=O)(=O)c2ccc(S(=O)(=O)N3CCOCC3)cc2)c1	-6	-3	17066*	-9	-2
Cc1ccccc1C(=O)NNC(=O)CCC(=O)Nc1cccc(Cl)c1C	4	1	1937	-2	-2
Cc1[nH]c(=O)[nH]c(=O)c1CCc1nnc(SCC(=O)c2ccc3c(c2)NC(=O)CO3)o1	nt	nt	nt	-5	nt
COc1cccc2sc(N3CC(OC(=O)c4ccc(F)cc4Cl)C3)nc12	nt	nt	nt	-19	nt
O=C(CSc1ccc(F)cc1)Nc1nc(-c2ccc(Cl)s2)cs1	nt	nt	nt	-9	nt
COCCn1c(=S)[nH]c2cc(OC)c(OC)cc2c1=O	2	0	5073	-10	-1
COc1cc(N=C2C(=O)N3c4c(cccc42)C(C)=CC3(C)C)cc(OC)c1	-9	0	2207	7	1
COc1ccc(OC)c2sc(N(Cc3ccccn3)C(=O)CSc3ccc(Cl)cc3)nc12	nt	nt	nt	8	nt
SMILES	BoNT-F LC inh	BoNT A protease	Bead autofluor	SSB-PriA inh	Anthrax LF prot
Cn1cc(C(=O)N(Cc2cccs2)Cc2cccn2C)nn1	nt	nt	nt	3	nt
O=C(Nc1nc(-c2ccncc2)cs1)c1cccc(S(=O)(=O)N2CCOCC2)c1	nt	nt	nt	34	nt
COc1ccc(CCC(=O)N(Cc2nn(C)c3c2CCC3)C2CCCC2)cc1	nt	nt	nt	-1	nt
CCOC(=O)c1ccc(-n2c(N)c(C(=O)NCc3ccco3)sc2=S)cc1	0	2	23235*	30	-1
Cc1ccc(-n2c(Cn3nc(C(F)(F)F)cc3C)n[nH]c2=S)cc1	-6	?	17459*	-8	-4
CNC(=O)COC(=O)c1cc(=O)[nH]c2ccccc12	-2	0	23831*	-2	0
CCc1ccc(C(=O)COC(=O)c2ccc(-c3nnc(-c4ccccc4)o3)cc2)cc1	-4	-2	24076*	-11	-1
COc1cccc(NC(=O)N2CCCCCC2)c1	-4	3	5094	-8	2
Cc1nnc(NC(=O)CSc2ccc(-c3cccnc3)nn2)s1	1	0	4069	-18	-2
O=c1[nH]c2ccc(NCc3ccccc3OCc3ccc(Cl)cc3)cc2[nH]1	10	-4	3750	92*	2
Cc1ccn2cc(-c3ccc(NS(=O)(=O)c4ccc5cccc6c5c4CC6)cc3)nc2n1	nt	nt	nt	-5	nt
